# Compound activity (PubChem)
# Compounds with a hit are over-represented: about 21% of the library has one in this group of screens.
# Pf growth 48h = inhibits P. falciparum growth in the first generation, 48 h | P. falciparum luciferase growth in erythrocytes, 48 h | Potency, µM (top dose mostly 28.7 µM), hits mostly inhibitors | actives 5.9% (n = 310,000) | AID 504832
#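 Firefly luciferase activity from engineered P. falciparum reports growth; inhibitors lower the luminescent signal. Cultures contained 2% hematocrit erythrocytes at 0.1% final parasitemia.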
# Shiga toxin inh = Shiga toxin inhibition. Vero cells, Shiga toxin protein synthesis inhibition reporter. inhibition, % at 38.7 µM. actives 9.2% (n = 290,000). AID 2315; in the data active means inhibition mostly above about 28%, no sharp cut-off; inactive means mostly below about 43%
# Cycloheximide cs = counter-screen for Shiga toxin inhibitors: cycloheximide protein synthesis inhibition; max response, %; cell reporter, cycloheximide protein synthesis inhibition counterscreen; actives 12% (n = 300,000); AID 2314; in the data active means max response mostly above about 13%, no sharp cut-off; inactive means mostly below about 14%; further: read at 38.3 µM for the half of the compounds with a filed dose
# AMA1 RON2 block = inhibitors of Plasmodium falciparum AMA1-RON2 interaction. actives 0.2% (n = 360,000). AID 720542. Potency, µM (series often up to 58.2 µM), hits mostly inhibitors. AlphaScreen AMA1-biotinylated RON2 peptide binding; further: nearly all actives have a fitted effect of over 45% in size
#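 AMA1 (3D7) with his tag at 25 nM final met compounds first, then biotinylated RON2 peptide at 25 nM; detection used donor plus acceptor beads, 10 µg/mL apiece, read by AlphaScreen after 30 min at room temperature.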
# HCV inh = inhibitors of hepatitis C virus infection | Huh7.5.1 HCVcc-Cre infection, luciferase reporter, 44 h | Potency, µM (top dose mostly 41.8 µM), most hits filed as inhibitors | actives 3.4% (n = 340,000) | AID 651820
#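 HCVcc-Cre virus at an moi near 0.5 was added right after compound to cells cultured 4 h from seeding (1,000 cells/well). Luciferase activity was determined 44 h later, 15 min after substrate addition at RT.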
# Pf growth 96h = P. falciparum growth inhibition at 96 hour, primary screen for plastid delayed-death inhibitors | P. falciparum luciferase reporter growth, 96 h | Potency, µM (doses to about 28.7 µM), hits mostly inhibitors | actives 6.9% (n = 320,000) | AID 504834
#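 Readout is luminescence from an integrated firefly luciferase in P. falciparum. Red cells, 2% hematocrit and 0.05% parasitemia final, were cultured with compound through two parasite generations (96 hours) at 37 C, 5% CO2.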
# Hits are given with their value; n = inactive; u = inconclusive; x = not tested or not shown; [ ] = remark or other dose. Unless noted, the call rests on the fitted dose curve; in most records, active means well fitted curve in the direction sought with a large enough effect; inconclusive means small, poorly fitted or top-dose-only effect, or another doubt; inactive means no such curve, though single readings can be large; an effect the other way counts as inactive or inconclusive.
SMILES,Pf growth 48h,Shiga toxin inh,Cycloheximide cs,AMA1 RON2 block,HCV inh,Pf growth 96h
Cc1ccc(NC(=S)Nc2cc(-c3ccccc3)[nH]n2)cc1Cl,u,48,13,n,n,n
Fc1ccc(-c2nc3ccc(Cl)cn3c2Cc2cccc(F)c2)cc1,x,x,x,n,x,x
CCc1ccc(NC(=O)c2cccnc2)cc1,n,72.9,32.2,n,n,n
O=C(Oc1ccc(F)cc1C(=O)/C=C/c1cccs1)c1cccc([N+](=O)[O-])c1,u,49,n,u,n,u
CC1C(=O)NN=C1C(=O)N/N=C\C(Br)=C\c1ccccc1 (stereo unspecified),n,52.7,17.5,n,n,u
CC(=O)N1CCC(C(=O)Nc2ccc3c(c2)CCC3)CC1,n,n,n,n,n,u
O=C(N/N=C/c1cccs1)c1ccc(-n2cccc2)cc1,u,n,21.7,u,n,u
CCN(Cc1ccccc1)c1ccc(/C=N/N=C(N)N)cc1,1.5µM,n,n,u,u,1.7µM
O=c1[nH]c2c(cc1CNCCN1CCOCC1)c(-c1cccc(F)c1)nn2-c1ccccc1,2.1µM,n,n,x,x,n
CCO[C@@H]1OC(C(=O)N2CCN(Cc3ccc4c(c3)OCO4)CC2)=C[C@H](c2ccc(Br)cc2)[C@H]1CCCO,1.3µM,n,n,n,u,4.1µM
COc1ccc(N2CCN(C(c3cccs3)C(C)NS(=O)(=O)c3ccccc3)CC2)cc1 (stereo unspecified),13µM,n,n,u,u,u
Cn1nc(-c2ccc(C(=O)N3CCN(Cc4ccccc4)CC3)cc2)c2ccccc2c1=O,x,n,n,n,u,13.1µM
CC(C)N1CCSC1=S,x,x,x,n,n,x
COc1ccc(NC(=O)CSc2nc3ncccc3[nH]2)cc1OC,n,n,n,n,n,x
CCN(CC)CCCNC(=O)C1c2ccccc2C(=O)N(CCOC)C1c1ccc(F)cc1 (stereo unspecified),n,n,n,n,n,13.1µM
Cc1ccc2c(c1)COc1c3ccc(C(=O)N4CCCCC4)cc3nn1-2,n,n,34,n,n,n
O=C(CCc1nnc(CCCc2ccccc2)o1)NCCCC1CCCC1,n,120,41,n,n,n
COc1ccc(OC)c(C2=NS(=O)(=O)N(C)C(C(=O)NCc3ccco3)=C2)c1,n,n,n,n,n,u
C/C(=N/NC(=O)c1ccc2c(c1)OCO2)c1cccc([N+](=O)[O-])c1,n,37.1,30.9,n,n,u
COCCCNc1oc(/C=C/c2ccccc2)nc1C#N,n,73.7,35.0,n,n,n
O=C(NCc1ccccc1)c1nc2c(nnn2Cc2cccc(Cl)c2)c(=O)[nH]1,n,n,n,n,n,2.94µM
N#Cc1c(N)[nH]c(C(=O)c2ccccc2)c1-c1ccc(Cl)cc1,x,x,x,n,x,x
O=C(CSc1nc(-c2ccc(F)cc2)cs1)N1CCOCC1,n,n,45,n,n,n
CC1CC(C)CN(C(=O)CCNS(=O)(=O)c2cccs2)C1 (stereo unspecified),n,n,n,n,n,n
CN(C)CCCNc1nc2cc(-c3cnn(Cc4ccccc4)c3)sc2c(=O)n1C,x,x,x,n,x,x
SMILES,Pf growth 48h,Shiga toxin inh,Cycloheximide cs,AMA1 RON2 block,HCV inh,Pf growth 96h
CC1CCCC(NC(=O)Cn2cc(Br)ccc2=O)C1C (stereo unspecified),x,x,x,n[11.6 µM],n,x
CCN(C(=O)CSc1nc(N)cc(=O)[nH]1)c1c(N)n(Cc2ccccc2)c(=O)[nH]c1=O,u,x,x,n,n,n
CCOC(=O)c1cnc(SC)nc1Oc1cccc(NS(=O)(=O)c2ccccc2)c1,n,n,n,n,10µM,u
Fc1ccc(CSc2nc3ccccc3[nH]2)cc1,n,132,49,n,n,x
CCO[C@@H]1OC(C(=O)N2CCN(Cc3ccccc3)CC2)=C[C@H](c2coc3ccccc3c2=O)[C@H]1CCCO,u,n,n,n,u,5.2µM
O=C1CCC(C(=O)Nc2cccc(Br)c2)N1 (stereo unspecified),n,n,n,n,n,n
COc1ccc(OC)c(-c2nnc3n2N=C(c2c(OC)cccc2OC)CS3)c1,x,n,n,x,x,x
COc1cc(C(=O)N/N=C(\C)c2ccc3c(c2)OCO3)cc(OC)c1OC,n,n,n,n,n,n
CSc1ncccc1C(=O)Nc1nc2ccc(Oc3ccccc3)cc2s1,n,56,15,n,u,n
Cc1ccc(C)c(Sc2ccc(S(=O)(=O)Nc3ccc(C(=O)O)cc3)cc2)c1,u,x,x,n,n,n
COC(=O)C[C@H]1C[C@H]2c3cc(NS(=O)(=O)c4cccc(OC)c4)ccc3O[C@H]2[C@@H](CO)O1,x,x,x,n,x,x
COC(=O)c1ccc2c(=O)n(CCN3CCOCC3)c(SCC(=O)NCc3ccccc3)nc2c1,u,n,n,n,n,u
CC1CCCCN1C(=O)COC(=O)/C=C/c1ccc2ccccc2n1 (stereo unspecified),n,48,48,n,n,u
CCCCCCCC/C=C\CCCCCCCC(=O)NCCO,2.94µM,x,x,n,n,2.62µM
CC(=O)NCCNC(=O)C1(C)Cc2c(-c3cccc(C(F)(F)F)c3)ccnc2O1 (stereo unspecified),x,x,x,n,x,x
O=C(Cc1ccccc1)Nc1ccccc1N1CCN(c2ccccc2)CC1,9.28µM,n,n,n,n,x
COc1cc2c(cc1NC(=O)c1cccc(S(=O)(=O)N(C)C)c1)oc1ccccc12,n,67,25,n,1.4µM,n
COc1ccccc1-c1csc(C(O)c2cccc(Cl)c2)n1 (stereo unspecified),x,x,x,n,x,x
COCCn1c(C)cc(C2=NNC(=Nc3ccc(OC)cc3)SC2)c1C,13.1µM,n,n,n,n,3.7µM
CCOC(=O)c1c(C)[nH]c(C(=O)OCC(=O)Nc2ccccc2)c1C,n,x,x,n,u,u
Cn1cccc1CNCC(O)c1ccccc1 (stereo unspecified),u,n,n,n,n,n
Cc1nc(-c2cccc(NC(=O)c3ccc(Cl)c(S(=O)(=O)N4CCCC4)c3)c2)cs1,x,x,x,n,x,x
O=C(Nc1nc2ccccc2s1)C1CCCN1S(=O)(=O)c1ccc(Cl)cc1 (stereo unspecified),u,n,n,n,u,n
CN(C)c1oc(-c2ccccc2Cl)nc1P(=O)(c1ccccc1)c1ccccc1,x,n,n,n,u,12µM
CN(CCc1cn[nH]c1)Cc1nc(C(c2ccccc2)c2ccccc2)no1,u,n,n,n,n,n
CCOC(=O)c1c(C)c(C(=O)NCc2cccnc2)c(C)n1CC,n,n,n,n,n,3.7µM
COc1ccc(O)c(C(=O)c2cnc3c(c2)c(C)nn3C)c1,u,n,n,n,n,u
CC(C(=O)N1c2ccccc2CCc2ccccc21)n1nnc(-c2ccc(N(C)C)cc2)n1 (stereo unspecified),7.4µM,n,n,n,u,n
